Screens as filed in PubChem.
An excerpt weighted towards active compounds, which were near 6.9% of everything screened.
IL-1B inflam inh: qHTS for Inhibitors of Inflammasome Signaling: IL-1-beta AlphaLISA Primary Screen. 360,000 tested, 4.7% active. AID 743279, 2014. THP-1 LPS/ATP IL-1B secretion, AlphaLISA, 16 h; active compounds read low. activity change, % at 57.5 µM; in the data active = activity change below about -50%; inconclusive = mostly about -30% to -49%; also: % is scaled to controls: 0 for no effect and ±100 for the full control effect
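THP-1 cells pretreated 1 hr with compounds (up to 57.5 uM final), then stimulated with LPS (250 ng/mL final) plus ATP (1.25 mM final); secreted IL-1B measured by AlphaLISA after 16 hr, decreased signal indicating inhibition.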
Vif-A3G inh: qHTS for Inhibitors of Vif-A3G Interactions: qHTS; 410,000 tested, 0.076% active; HeLa A3G-eYFP + Vif (tagged APOBEC3G with the HIV-1 protein that degrades it), YFP fluorescence, overnight; Potency, µM (series often up to 46.1 µM), for the others: at the top dose activity, negative = active, actives largely listed as inhibitors; also: potency is read from the fitted curve at half-maximal effect; % is scaled to controls: 0 for no effect and ±100 for the full control effect; nearly all actives have a fitted effect of over 60% in size
Target sequence (Q9HC16 whole entry, looked up): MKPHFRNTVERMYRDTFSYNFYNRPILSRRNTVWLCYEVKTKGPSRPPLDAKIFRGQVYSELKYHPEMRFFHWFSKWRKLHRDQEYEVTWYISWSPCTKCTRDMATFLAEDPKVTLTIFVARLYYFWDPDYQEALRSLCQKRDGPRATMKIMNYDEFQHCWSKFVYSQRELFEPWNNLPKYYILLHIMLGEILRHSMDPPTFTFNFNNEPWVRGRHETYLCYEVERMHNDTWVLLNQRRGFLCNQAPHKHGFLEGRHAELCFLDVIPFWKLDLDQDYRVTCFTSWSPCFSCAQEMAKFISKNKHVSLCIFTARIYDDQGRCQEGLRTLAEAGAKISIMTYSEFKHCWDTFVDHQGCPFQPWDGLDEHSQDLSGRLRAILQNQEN
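Read-out is eYFP fluorescence (Ex 488/Em 500-530) from Vif-expressing HeLa A3G-eYFP cells; more signal means A3G escaped Vif-mediated degradation. Cells plated overnight, compound pinned in, incubated overnight at 37 deg C.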
MCF10A rereplic: A quantitative high throughput screen for small molecules that induce DNA re-replication in MCF 10a normal breast cells. AID 624296, 2012. MCF 10A DNA re-replication, Hoechst nuclear intensity, 48 h. Potency, µM (series often up to 46.1 µM), for the others: top-dose activity, positive = re-replication, hits mostly activators. 350,000 tested, 2.9% active; also: potency is read from the fitted curve at half-maximal effect; % of control where 0% means no effect; nearly all actives have a fitted effect of over 50% in size
SW480 rerep: A quantitative high throughput screen for small molecules that induce DNA re-replication in SW480 colon adenocarcinoma cells; SW480 DNA re-replication, Hoechst DNA content imaging, 48 h; Potency, µM (top dose mostly 46.1 µM), for the others: at the top dose re-replication activation, most hits filed as activators; 340,000 tested, 1.8% active; AID 624297, 2012; also: potency is read from the fitted curve at half-maximal effect; % of control where 0% means no effect; nearly all actives have a fitted effect of over 55% in size
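Image-based read-out: total Hoechst fluorescence of nuclei (405 nm excitation, 500-530 nm emission), with hits raising the fraction of high-intensity nuclei. SW480 colon cells incubated 48 hr with compounds at 37 C.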
Vif-APOBEC3F blk: qHTS for Inhibitors of Vif-A3F Interactions: qHTS. HeLa A3F-eYFP + Vif (tagged APOBEC3F with the HIV-1 protein that degrades it), YFP fluorescence increase. 390,000 tested, 0.2% active. Potency, µM (doses to about 46.1 µM), for inactives: at the top dose activity, negative = active; also: potency is read from the fitted curve at half-maximal effect; % of control where 0% means no effect; nearly all actives have a fitted effect of over 65% in size
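HeLa cells stably expressing A3F-eYFP plus Vif, plated and incubated overnight at 37 deg C, then exposed to compounds overnight at 37 deg C. Blocked degradation read as raised yellow fluorescence (Ex 488/Em 500-530).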
Giardia kill: Small Molecules that selectively kill Giardia lamblia: qHTS; Giardia lamblia trophozoite viability; activity change, % at 7.66 µM, hits read low; 340,000 tested, 0.15% active; AID 540267, 2011; in the data active = activity change below about -80%; inconclusive = between about -30% and that limit;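 also: parasites exposed to compound for two days anaerobically before the ATP read; % is scaled to controls: 0 for no effect and ±100 for the full control effect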
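Each well holds 100 Giardia trophozoites and compound. After two days (48 hrs) at 37 deg C in anaerobic conditions, ATP is quantified by luminescence.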
Starred values were filed as active, the others as inactive; i = inactive; ? = inconclusive; . = no result shown; ! = not active in a repeat; [ ] = remark or other dose. Unless noted, calls follow the shape of the dose curve; as a rule, active = well fitted curve in the direction sought with a large enough effect; inconclusive = small, poorly fitted or top-dose-only effect, or another doubt; inactive = no such curve, though single readings can be large; an effect the other way counts as inactive or inconclusive.

SMILES | IL-1B inflam inh | Vif-A3G inh | MCF10A rereplic | SW480 rerep | Vif-APOBEC3F blk | Giardia kill
COc1cc(Cl)ccc1OCc1cc(C(=O)N2C[C@H]3CC[C@H]2C3)no1 | 0 | -3% | 1% | -4% | -7% | -6
COc1cc(N(C)C)ccc1C=c1c2ccccc2n2c1cc(-c1ccccc1)[n+]2C | -100* | 7% | 8% | ? | ? | -27
CCC(=O)N1CCc2cc(S(=O)(=O)NC(Cc3ccccc3)C(=O)NCc3ccc(F)cc3)ccc21 (centres undefined) | . | 0% | . | . | -10% | .
COc1ccc2[nH]c(C)c(CCN(Cc3cccs3)C(=S)Nc3ccccc3)c2c1 | -50* | -18% | 14% | 2% | 1% | -14
N#Cc1nc(COc2ccc(-c3ccccc3)cc2)oc1N1CCC(C(N)=O)CC1 | . | 0% | . | . | . | 3
COc1cc(NC(=O)c2ccco2)c(C(=O)O)cc1OC | -23 | 2% | 5% | -8% | -19% | 8
COc1cc(OC)cc(-c2c(-c3cccs3)c3cc(-c4ccc(OC)c(OC)c4)ccc3n2C)c1 | -17 | -4% | 16µM* | 10% | -10% | -18
CCC(=O)Nc1ccc(-c2nnc3c4ccccc4c(C)nn23)cc1 | . | 1% | . | . | 1% | .
COc1cccc(N2CC(NC(=O)Cc3cccs3)CC2=O)c1 (centres undefined) | . | 0% | . | . | -7% | .
Cc1csc(N=Nc2ccc(N(C)C)cc2)[n+]1[O-] | -80* | -2% | . | . | 1% | .
O=C(O)c1ccc(N/N=C/c2ccc(-c3cccc(Cl)c3)o2)cc1 | -13 | -25% | ? | 21µM* | 3% | 24
CCOC(=O)c1[nH]c(C)c(C(=O)OCc2ccccc2F)c1C | 19 | ? | 8.2µM* | 7.3µM* | -6% | 18
Cc1ccccc1OCC(O)Cn1c(=N)n(Cc2ccccc2)c2ccccc21 (centres undefined) | -106* | 2% | 0% | 5% | 4% | -14
CCOc1ccc(NC(=O)CN(C)C(=O)C2CCCC2)cc1OCC | 16 | 9% | 0.65µM* | -43% | 0% | -9
O=[N+]([O-])c1cccc(-c2ccc(SCc3cccnc3)nn2)c1 | -80* | 1% | 0% | 0% | 12% | -9
COc1ccc(CCNC(=O)c2cccc3c2C(=O)N(C2CCCCC2)C3)cc1OC | -70* | 0% | 13% | -7% | -2% | 10
COc1cc(/C=C/C(O)=C/C(=O)/C=C/c2ccc(O)cc2)ccc1O | -97* | ? | 18µM* | ? | ? | -6
CCOCCCNC(=O)c1cnc2sc(N3CCCCC3)nn2c1=O | . | 2% | . | . | 2% | .
CC1=CC(C)(C)N(C(=O)CSc2nnc(N)s2)c2cc(C)c(C)cc21 | 0 | 3% | ? | -4% | -4% | 0
CCC(C)Sc1ccc(-c2nc3cnccn3c2NC2CCCCC2)cc1 (centres undefined) | -52*! | ? | ? | ? | ? | -8
Cc1ccc(S(=O)(=O)/N=C2\C=C(Nc3cccc(C(=O)O)c3)C(=O)c3ccccc32)c(C)c1 | -104* | 1% | 6.5µM* | ? | 4% | -13
CCCCNC(=O)[C@@H]1CC=C[C@@H]2CCN(C3CCCCC3)C(=O)[C@@H]21 | . | 3% | . | . | . | .
CC(NCC(=O)NCCc1ccc(S(N)(=O)=O)cc1)c1ccc(F)cc1 (centres undefined) | i | -3% | -5% | 26µM* | -17% | -8
O=C(/C=C/c1cccnc1)/C=C/c1cccnc1 | -93* | -18% | ? | ? | -13% | ?
CC1CC(C)CN(C(=O)CSc2nc(Cc3cccs3)nc3ccccc23)C1 (centres undefined) | -61* | -11% | 26% | 1% | -2% | -17
SMILES | IL-1B inflam inh | Vif-A3G inh | MCF10A rereplic | SW480 rerep | Vif-APOBEC3F blk | Giardia kill
CCCCCCSc1ccc(-c2nc3cnccn3c2NC2CCCCC2)cc1 | 14 | . | . | . | . | .
CCCCCN(C(=O)CCC(=O)OCc1ccccc1C(F)(F)F)c1c(N)n(CCCC)c(=O)[nH]c1=O | ? | -7% | -5% | ? | 0% | 2
Oc1c(CN2CCOCC2)cc(CN2CCOCC2)c(O)c1O | 14 | 2% | 1% | -2% | -16% | 5
Cc1ccc(NC2=C(NCCO)C(=O)c3ccccc3C2=O)cc1 | -17 | -13% | 19% | ? | 2% | -4
CC1(C)CC(N=c2cc(-c3ccccc3)oc3ccc(Cl)cc23)CC(C)(C)N1 | -102* | -1% | ? | ? | 20% | ?
Cc1nc(N2N=C(c3ccc(Cl)cc3)CC2c2ccco2)sc1C(=O)N(C)C (centres undefined) | ? | -5% | 23µM* | 18µM* | -1% | -9
O=C(NCc1ccc2c(c1)OCO2)c1ccccc1Cl | -68* | 1% | 2% | 3% | 14% | -3
Cc1ccc(OCc2nnc(SCC(=O)Nc3cccc4ccccc34)n2-c2ccccc2)cc1 | -26 | 2% | 18µM* | 9% | -7% | 0
Cc1ccccc1-n1nc2c(c1NC(=O)COc1ccc(Cl)cc1)CS(=O)C2 (centres undefined) | 17 | -1% | -1% | 0% | 2% | 14
CCCn1ccc2c(OCC(=O)Nc3ccc(C(F)(F)F)cc3)cccc2c1=O | . | -1% | . | . | -10% | .
O=C(Nc1ccccc1Sc1ccccc1)c1cnn2c1NC(=C1CC1)C=C2C(F)F | . | 1% | . | . | . | -7
Cc1cccc(C(=O)NC2(C(F)(F)F)N=C(c3ccccc3)N(C3CCCCC3)C2=O)c1 (centres undefined) | . | 2% | . | . | 4% | .
Cn1c(=O)c2cc(S(=O)(=O)NC(Cc3ccccc3)C(=O)Nc3ccc(F)cc3)ccc2n(C)c1=O (centres undefined) | . | 1% | . | . | 3% | .
O=C(NC1CC(=O)N(c2cccc(F)c2)C1)C1CC1 (centres undefined) | . | -3% | . | . | -5% | .
CCN(CC)CCCNC(=O)c1ccc2c(Cl)c3c(nc2c1)CCCC3 | . | 1% | 9% | -1% | -1% | 27
COc1cccc(CC2(CO)CCCN(Cc3ccc(C)s3)C2)c1 (centres undefined) | -6 | 6% | ? | -17% | -6% | 11
O=[N+]([O-])C1C(c2ccccc2)C12c1ccccc1-c1ccccc12 (centres undefined) | -67* | ? | . | . | -7% | .
Cc1ccc(-c2cc(C(=O)N(Cc3ccccc3)Cc3ccco3)no2)cc1F | . | -5% | . | . | 2% | .
COc1ccc(C(=O)Nc2cc(C(C)=O)c(C)oc2=O)cc1 | -10 | -3% | ? | ? | ? | -22
